# Only some compounds are listed: those with a hit (about 2.4% of all), similar ones and a draw of the others.
# WRN helicase inh-1 = WRN helicase (human) inhibition; Q14191; WRN helicase unwinding, fluorescent forked duplex, kinetic; Potency, µM (doses to about 114 µM), inactives show at the top dose activity change, negative = inhibition, hits mostly inhibitors; 0.46% of 360,000 active; AID 651768; further: on the % scale 0 is the no-effect control and ±100 the full control effect; nearly all actives have a fitted effect of over 55% in size
#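 WRN at 20 nM final preincubated with compound 15 min at room temperature; reaction started with 100 nM fluorophore/quencher forked duplex oligonucleotide and 2 mM ATP final. Unwinding followed kinetically by red fluorescence (ex 525, em 598 nm).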
# FEN1 inh = inhibitors of human flap endonuclease 1; Recombinant FEN1 flap cleavage, fluorescence, 15 min; Potency, µM (series often up to 114 µM), inactives show top-dose activity change, negative = inhibition, hits mostly inhibitors; 0.35% of 390,000 active; AID 588795; further: on the % scale 0 is the no-effect control and ±100 the full control effect; nearly all actives have a fitted effect of over 65% in size
#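 Read-out was taken twice, immediately and after 15 min, following addition of 50 nM substrate to 10 nM FEN1 that had sat with test compound for 15 min at room temperature. Curves came from a four-parameter Hill model.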
# POLB inh = blocks human DNA polymerase beta activity | P06746 | Pol beta primer extension/strand displacement, fluorescence kinetic | Potency, µM (titrated, usually from 114 µM), without a hit: at the top dose activity change, negative = inhibition, hits mostly inhibitors | 1.3% of 340,000 active; further: on the % scale 0 is the no-effect control and ±100 the full control effect
#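 Curves were derived by four-parameter Hill fits of normalized qHTS data. The kinetic fluorescent primer-extension read was taken at 0 and 10 min after 50 nM substrate, following a 15 min room-temperature preincubation of 10 nM enzyme with compounds.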
# Pol eta inh = inhibitors of human DNA polymerase eta. recombinant Pol eta, fluorescent DNA replication assay. Potency, µM (doses to about 114 µM), without a hit: at the highest dose activity change, negative = inhibition, most hits filed as inhibitors. 1.2% of 390,000 active. AID 588591; further: on the % scale 0 is the no-effect control and ±100 the full control effect
# Target sequence (Q9Y253 whole entry, looked up): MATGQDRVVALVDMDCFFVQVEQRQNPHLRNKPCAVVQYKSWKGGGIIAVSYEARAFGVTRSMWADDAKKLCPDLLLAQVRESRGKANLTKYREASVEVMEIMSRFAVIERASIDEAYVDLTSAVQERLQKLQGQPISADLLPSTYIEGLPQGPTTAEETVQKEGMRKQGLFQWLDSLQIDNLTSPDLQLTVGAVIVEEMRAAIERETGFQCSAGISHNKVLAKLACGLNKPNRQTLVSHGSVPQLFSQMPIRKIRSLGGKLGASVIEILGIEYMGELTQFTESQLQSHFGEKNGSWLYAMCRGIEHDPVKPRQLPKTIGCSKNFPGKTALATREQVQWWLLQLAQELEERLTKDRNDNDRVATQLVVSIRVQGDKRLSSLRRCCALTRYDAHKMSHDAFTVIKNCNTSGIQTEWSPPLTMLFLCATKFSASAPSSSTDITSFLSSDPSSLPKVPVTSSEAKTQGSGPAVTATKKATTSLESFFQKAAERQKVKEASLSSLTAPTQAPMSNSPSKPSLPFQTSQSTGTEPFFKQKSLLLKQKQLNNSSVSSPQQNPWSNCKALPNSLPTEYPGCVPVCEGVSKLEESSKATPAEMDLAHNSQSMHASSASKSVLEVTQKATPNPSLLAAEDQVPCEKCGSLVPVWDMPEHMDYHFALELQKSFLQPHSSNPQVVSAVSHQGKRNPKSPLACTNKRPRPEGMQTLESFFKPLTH
#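 Fluorescent replication assay: 50 nM final substrate added after a 15 min room-temperature compound preincubation with 10 nM enzyme. Signal taken at 0 min and again at 10 min.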
# Pol kappa inh = DNA polymerase kappa (human) inhibition. purified Pol kappa, fluorescent DNA synthesis assay, 10 min. Potency, µM (titrated, usually from 107 µM), for inactives: at the highest dose activity, negative = inhibition, actives largely listed as inhibitors. 0.53% of 400,000 active. AID 588579; further: on the % scale 0 is the no-effect control and ±100 the full control effect
#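 10 nM Pol kappa was preincubated with compounds for 15 min at room temperature. Reaction started with 50 nM (final) substrate. Fluorescence read kinetically at 0 and 10 min.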
# Pol iota inh = blocks human DNA polymerase iota activity; Q9UNA4; Pol iota fluorescent replication assay, 10 min; Potency, µM (series often up to 115 µM), for inactives: top-dose activity, negative = inhibition, most hits filed as inhibitors; 1% of 390,000 active; AID 588590
#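 Pol iota at 10 nM preincubated 15 min with compounds at room temperature; reaction started with fluorescent substrate, 50 nM final. Fluorescence read kinetically at 0 and 10 min; buffer-only wells as negative control.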
# WRN helicase inh-2 = confirmation of human WRN helicase inhibitors. shares compounds with WRN helicase inh-1. WRN helicase DNA unwinding, fluorescence kinetic. Potency, µM (top dose mostly 57.1 µM), without a hit: at the highest dose activity, negative = inhibition, usual class: inhibitors. 63% of 610 active. AID 720497; further: nearly all actives have a fitted effect of over 65% in size
# TO displacement = DNA binding via thiazole orange displacement. 10% of 610 active. shares compounds with WRN helicase inh-1. Potency, µM (top dose mostly 57.1 µM), for the others: at the top dose activity change, negative = inhibition, usual class: inhibitors. thiazole orange DNA binding displacement, fluorescence;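 further: drop in dye fluorescence marks compound binding to DNA; on the % scale 0 is the no-effect control and ±100 the full control effect; nearly all actives have a fitted effect of over 60% in size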
# BLM helicase inh = BLM helicase inhibition, WRN selectivity check; shares compounds with WRN helicase inh-1; Recombinant BLM helicase DNA unwinding, red fluorescence; Potency, µM (titrated, usually from 57.1 µM), inactives show at the highest dose activity change, negative = inhibition, most hits filed as inhibitors; 60% of 610 active; further: nearly all actives have a fitted effect of over 60% in size
# Starred values were filed as active, the others as inactive; ? = inconclusive; nt = no result shown; [ ] = dose if it differs, or a comment. The call rests on the fitted dose curve; in most records, active means well fitted curve in the direction sought with a large enough effect; inconclusive means small, poorly fitted or top-dose-only effect, or another doubt; inactive means no such curve, though single readings can be large; an effect the other way counts as inactive or inconclusive. Potency means the concentration at half of the fitted maximal effect.
SMILES,WRN helicase inh-1,FEN1 inh,POLB inh,Pol eta inh,Pol kappa inh,Pol iota inh,WRN helicase inh-2,TO displacement,BLM helicase inh
Cc1ccc(N2C(=O)CS(=O)C(c3ccccc3)C2=O)cc1C (stereo not drawn),35.5µM*,?,-17.8%,-14.0%,-2.1%,?,?,-10.8%,?
COc1ccccc1/C=C/C=C1N=C(/C=C/c2ccc(Cl)cc2)OC/1=O,-9.4%,0.7%,?,-23.5%,-15.1%,10.8%,nt,nt,nt
CC(=O)Nc1ccc2c(c1)OCCO2,4.0%,7.4%,11.0%,-16.8%,-6.2%,15.7%,nt,nt,nt
Cc1ccc(C(=O)Nc2ccc3c(c2)N(C)C(=O)c2ccccc2S3)cc1,nt,7.4%,1.1%,-8.0%,-0.4%[60.1 µM],32.4%,nt,nt,nt
COc1cc(N=Nc2cccc(S(N)(=O)=O)c2)c2ccccc2c1N,?,44.7µM*,?,?,-26.5%,?,?,?,?
O=C(CSc1nnc(SCc2ccccc2)s1)N/N=C/c1ccc(C(=O)O)cc1,-9.2%,1.9%,0.0%,-12.3%,-13.9%,38.7%,nt,nt,nt
CCCCCOC(=O)c1ccc(OC(=O)c2sc3ncn(Cc4cccc(F)c4)c(=O)c3c2C)cc1,nt,-2.1%,0.9%,-15.8%,-4.7%[60.1 µM],3.6%,nt,nt,nt
Cc1ccc(C)c(C(=O)Cn2ncc(Cl)c(Cl)c2=O)c1,-8.0%,1.9%,4.5%,-11.2%,-16.7%,-6.2%,nt,nt,nt
CCOC(=O)c1c(C)oc2ncnc(Nc3cc(C)cc(C)c3)c12,nt,-2.5%,15.5%,-14.4%,2.3%,36.3%,nt,nt,nt
COc1ccc(-c2nnc(Nc3nc4c(OC)cccc4s3)o2)cc1,44.7µM*,?,31.6µM*,79.4µM*,35.5µM*,?,9.61µM*,-13.8%,7.64µM*
CCCC(=O)Nc1sc(C)c(C)c1C#N,-7.4%,-4.5%,-11.4%,-18.9%,3.8%,78.4%,nt,nt,nt
CC1=C(C)CS(=O)N(S(=O)(=O)c2ccc(Cl)cc2)C1 (stereo not drawn),12.6µM*,-27.9%,-2.0%,-2.8%,-2.3%,?,-29.7%,2.5%,?
N#CC1C(=O)c2ccccc2C1c1ccccc1 (stereo not drawn),12.6µM*,0.9%,nt,12.1%,-8.3%,?,-13.7%,2.4%,-14.7%

# Bioassay records (PubChem)
